The first assay has as its target FBXO43. In words: pooled miR-30 sensor sort-seq; sequence = guide strand. The following applies: shRNA.
For the sequence TAGGCTACAATCATCTTTGGAA, the sensor-assay potency score (higher = more potent) worked out at 0.408.
The same measure, in the same setting: the figure for TAACAGAAGAGCTTGCTAGAGG is -0.36.
On the same count and under the same terms, as for TTGCTTTTCATGAACAGCTCAT, the figure is -0.219; as for TTCTTGAAAAGAACCCTCCTGG, 0.0426; as for TTATCTTGAACAACAATTTCAC, 0.0349.
Regarding TTTATCTTGAACAACAATTTCA, the sensor-assay potency score (higher = more potent) is -0.614.

Another assay concerns the target FBXO8. Described as above. Conditions: shRNA.
Turning to TTCATCATTCGCAAGGTCCTGC, the sensor-assay potency score (higher = more potent) is 0.558.
Still for that read-out and setting: the figure for TCATCCAAGACATCTCTCCTTT is 0.239; for TTGTACAGAAGATAAACTTTGC it is -0.385.
TTTATCATTCGTTAACAGCTGT displayed a sensor-assay potency score (higher = more potent) of 0.355.
Same read-out and setting: as for TTGCTCACTGTAGCCTTCTTGT, the figure is -1.19.
Same read-out and setting: the figure for TTCCTTTGGCGAATCATCCAGG is -0.484; for TTGCTCGCAGCCATTCTCCTGC it is -0.359; for TTCATCAAGATAGATTCTCAGT it is -0.522.
On to TTAGTCTGAAGTAAAAACTGAA, for which the sensor-assay potency score (higher = more potent) was -0.599.
On the same count and under the same terms, as for TAGGACAAGATGGTAAAGCTTA, the figure is -0.15.
For TAGCACAGTACATAGACAGCAT, the sensor-assay potency score (higher = more potent) was 0.733.

The next assay has as its target FBXW9. Described as above. Conditions: shRNA.
On to TTCGCTCTCAACTGAGAGCGGG, for which the sensor-assay potency score (higher = more potent) was -0.823.
As for TACTATTTCGCTTAGTGCCTAA, the sensor-assay potency score (higher = more potent) was -0.65.
The same measure, in the same setting: as for TAGATGGTCACCTTCTTGTCAT, the figure is -0.453; as for TTCTTCTCTTCCACCACTGGGT, -0.376; as for TAAGGTCTTGATCAGAACCTGG, -0.161.
On the same count and under the same terms, the figure for TCGCTTAGTGCCTAAGGTCTTG is -0.92; for TATCTCGCCGAACTGCTGCCCA it is -0.658; for TCGCTCTCAACTGAGAGCGGGG it is -1.29.
On the same count and under the same terms, the figure for TTGACGTTGCGATCTCGGGAGC is -1.12.
Turning to TTCTCTTCCACCACTGGGTAGG, the sensor-assay potency score (higher = more potent) is -0.729.
On the same count and under the same terms, the figure for TTCACTGTGCTGTCCCAGGAGC is -1.05; for TCGTAGATGGTCACCTTCTTGT it is -0.618.

For the next assay, the target named is FCF1. The description is as above. The following applies: shRNA.
On to TTATGCTGAGTTACTCTCTGTA, for which the sensor-assay potency score (higher = more potent) is 0.221.
Still for that read-out and setting: the figure for TCTGAGACTAAGCATTCGCTTC is -1.06; for TGTGTGTACATGGTAATCGTTC it is -0.765.
Still for that read-out and setting: as for TTTTAATCTATCCTTTTCTTTA, the figure is -1.02; as for TTTAGGTTTTAATCTATCCTTT, -0.181.
Still for that read-out and setting: as for TTGGGGAACTTCTCTTTCCTTT, the figure is -0.569; as for TTATATTGGAAAAATAAGCAGG, -0.37; as for TTTTAGGTTTTAATCTATCCTT, -0.595.
As for TTAGGTTTTAATCTATCCTTTT, the sensor-assay potency score (higher = more potent) was -0.692.
On the same count and under the same terms, the figure for TTCAGCCATTACACAATCGGTT is -0.926; for TTCCTTTGTGTGTACATGGTAA it is -0.531.
Also: reference of the scale not given here.
